# Test results taken from the supplement of paper PMC6555819.
# Test system: VDR:RXRa (NR concentration 270 nM, RXRa partner concentration 90 nM)
# Test: PBM binding z-score (relative to random genomic background probes); higher = stronger binding; sequences stand for … in GC…GCGATTGACAGCGTAGAATGAAGG
# Procedure: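 Protein-binding microarray (Agilent 4x180K custom design, double-stranded 60-nt probes: 5' GC cap, 34-nt variable region, 24-nt constant primer region; full probe sequence given). Purified or IVT nuclear receptor:RXRα heterodimers (3:1 NR:RXRα, mostly 270:90 nM) or homodimers were incubated for 1 h in PBS with 2% milk and no ligand, then detected with Alexa488 antibodies. Fluorescence from o1-orientation probes (~5 replicates averaged) was converted to z-scores against 500 random hg19 background probes. Variable regions are seed direct-repeat (DR0–DR5) sites, all their single-nucleotide variants and half-site ablations.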
row,Sequence,PBM binding z-score
1,CCGCGGAGGACAACAGGAGGTCAGAGCTGCCAGA,1.8
2,TAGCCTAGGTCAGATCGGCCCAGTATACGCTATA,0.134
3,CCAACTGGGGCAAAGGTTACCATACTCAGTACGA,1.7
4,CCTCGGAGGACAGGAGGTCAGAGCTGTCCGCTTT,1.47
5,CCGACTGGTGCATAAGGTTACCATAAGCCAGCCC,0.347
6,CGTCAAAGTTCAACTAAGGTAACGTAAAGCACGC,4.74
7,ACTCGGAGGACAACGGTCAGAGCTACGCCAGTGA,-0.667
8,CAAACTAGGTCACCGGAGGGTCAAAGTCCGCATG,5.82
9,GCTTACGGGTCAAGGGTTATAGCATGAATAGAAT,4.33
10,AATACATGGTCATCGTAGGCCAGAGTACGCACAG,0.347
11,AGAATGAGGTTATTCAGATCAGGGAATTGCGGTC,2.7
12,TCATATAGGTAAATGCTAGGTGAAAGTTCGATCT,1.22
13,CCTAGCAGGCCAATCTTGGTCACTCAAGGCTTGA,-0.601
14,TGAATGAGGTTAAGGATCAGGGAACGTGGCGTCG,0.99
15,AGAATGAGGTTACCAATGATCAGGGAAACGCTTG,1.18
16,TCTGCTAGGTCAGTTGGTCTGCTAACGAGCTGCC,0.0911
17,TCTTGTAGATCAACAGGAGTTTAAGAAAGATCGA,0.517
18,ATATGTAGGGTAAGGGTCATTCAGGTTGGTTCGC,5.59
19,CCTAGCAGGCCAATCTGGGTCACTCGAGGCTTGA,0.491
20,GATGCTAGGTCAACTGATGGTCAGCTAAAGCTCG,1.69

row,Sequence,PBM binding z-score
1,CGAACTAGGTCATTGACAGGTCAGTGAATAGTAA,3.9
2,CCTTACGGGTCACGAGGTTATAGCGCGACGAGCG,4.99
3,CAAACTAGGTCTCCGGAAGGTCAAAGTCCGCATG,3.06
4,CCGACTGGGGCAAGGTTACTATAACGCACAGCCA,0.0885
5,TAGCCTAGGTGATTCAGGGGCCAGTATAGAAAGC,-0.381
6,TCGAGTAGCTTAGGGGCATTCAGAATGGCGTCGA,-0.202
7,CAAACTAGGTCTCAGAGGTCAAAGTCCGTGCGTA,5.82
8,ACTTGTTGGTCAGCTGAGGTCACACACAATTCGG,4.61
9,CCGACTGGGGCAGAAAGGTCACCATACCATCCGG,4.43
10,ACTATTAGTTGATTTAGGGCAACCGATACGACGC,0.131
11,ATCTCTAGGAAAAGTTCAGTGAAAGATCGATAGA,1.2
12,TCTCAGAGGACACGAAGGTCAGAGCTTTCCAGAG,2.75
13,TCAGACAGGTGTAGGTAACTCAGGTACGCAGTCG,0.89
14,TCTAGTTGGTCACTGAGGTCACACACGACGGGTA,6.51
15,CCTACTGGGCCAGTCAGAGGTCATTGATCATATG,3.67
16,CGTCCAAGGTCAGCATGTCAGTGAAAGCGACGTG,2.49
17,CCTAGCAGGCCAATCTGGGCCACTCAAGGCTTGA,-0.783
18,GCTTGTAGTTCAAGGTTAAGAAAGACTAAGCTAA,1.46
19,TCATATAGGTAATACAGGTGACAGTCGGCATCTA,0.922
20,GCTATTAGTTAAAAGGGCAACCGAATGATTCTCG,0.193
